Measured values from ChEMBL document CHEMBL1961873, “Compounds: GSK PKIS; Assays: Nanosyn kinase panel” (2012).

Each compound was assayed against Proto-oncogene tyrosine-protein kinase receptor Ret (Homo sapiens) (UniProt P07949). Details: at 1 µM.
Chain of Proto-oncogene tyrosine-protein kinase receptor Ret (Homo sapiens) (P07949 whole entry): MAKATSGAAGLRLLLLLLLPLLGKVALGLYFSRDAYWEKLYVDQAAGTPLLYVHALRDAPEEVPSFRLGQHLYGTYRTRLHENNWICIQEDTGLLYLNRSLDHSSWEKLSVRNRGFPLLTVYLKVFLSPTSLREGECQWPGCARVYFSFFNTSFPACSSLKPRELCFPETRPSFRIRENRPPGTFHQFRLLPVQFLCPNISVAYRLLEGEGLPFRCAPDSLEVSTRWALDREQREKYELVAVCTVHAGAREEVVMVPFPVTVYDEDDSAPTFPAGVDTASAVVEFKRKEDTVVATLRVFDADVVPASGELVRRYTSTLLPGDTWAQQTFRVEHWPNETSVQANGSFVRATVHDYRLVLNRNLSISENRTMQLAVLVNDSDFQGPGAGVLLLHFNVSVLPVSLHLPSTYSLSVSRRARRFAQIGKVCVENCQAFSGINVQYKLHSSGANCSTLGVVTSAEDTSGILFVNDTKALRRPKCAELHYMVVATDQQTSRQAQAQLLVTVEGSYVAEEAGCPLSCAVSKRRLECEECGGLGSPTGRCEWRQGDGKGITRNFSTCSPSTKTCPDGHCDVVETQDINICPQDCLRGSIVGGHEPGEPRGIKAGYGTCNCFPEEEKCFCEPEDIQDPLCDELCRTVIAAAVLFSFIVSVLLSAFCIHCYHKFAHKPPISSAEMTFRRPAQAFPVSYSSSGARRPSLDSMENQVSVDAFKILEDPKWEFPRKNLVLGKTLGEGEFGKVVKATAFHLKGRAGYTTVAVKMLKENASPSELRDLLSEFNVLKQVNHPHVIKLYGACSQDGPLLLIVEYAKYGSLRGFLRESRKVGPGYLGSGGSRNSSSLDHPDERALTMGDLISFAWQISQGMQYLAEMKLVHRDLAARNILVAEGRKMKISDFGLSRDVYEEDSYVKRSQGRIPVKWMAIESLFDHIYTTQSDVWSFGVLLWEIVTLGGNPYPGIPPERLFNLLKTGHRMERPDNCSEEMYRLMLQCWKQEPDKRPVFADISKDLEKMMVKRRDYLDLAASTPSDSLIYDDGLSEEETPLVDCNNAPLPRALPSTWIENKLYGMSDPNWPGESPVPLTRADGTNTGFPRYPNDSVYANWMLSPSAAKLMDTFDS

| Structure (SMILES) | inhibition [%] |
| --- | --- |
| [O-][S+]1CCN(Cc2ccc(-c3ccc4ncnc(Nc5ccc(OCc6ccccc6)c(Cl)c5)c4c3)o2)CC1 | 3.49 |
| C[C@@H](Oc1cc(-n2cnc3ccc(OC[C@@H](O)CO)cc32)sc1C(N)=O)c1ccccc1Cl | 7.49 |
| OCc1ccc(-c2nc(-c3ccccn3)c(-c3ccc4c(c3)OCO4)[nH]2)cc1 | 4.99 |
| NS(=O)(=O)c1ccc(Nc2cc(-c3cccc(O)c3)n[nH]2)cc1 | 15.5 |
| Nc1ccc(C#Cc2cncnc2Nc2ccc(OCc3cccc(F)c3)c(Cl)c2)cc1 | 7.18 |
| Cc1ccc(Nc2ccnc(Nc3cccc(C(N)=O)c3)n2)cc1O | 85.7 |
| CCCN1CCCC(c2ccc(Nc3nc(Nc4cc(F)ccc4C(N)=O)c4cc[nH]c4n3)c(OC)c2)C1 (stereo unspecified) | 20.9 |
| N#Cc1cccc(Nc2nccc(-c3cnn4ncccc34)n2)c1 | 37.4 |
| COc1cc(Nc2nccc(-c3cnn4ncccc34)n2)cc(OC)c1 | 25.4 |
| CS(=O)(=O)CCNCc1nc(-c2ccc3ncnc(Nc4ccc(OCc5cccc(C(F)(F)F)c5)cc4)c3c2)cs1 | 4.11 |
| Cc1ccc(O)cc1Nc1ccnc2ccc(S(C)(=O)=O)cc12 | 88.4 |
| Cc1nc(-c2ccccc2)n2nc(NCCCN3CCOCC3)ncc12 | 6.88 |
| COc1cccc(-n2ncc3c(N/N=C/c4ccc(S(C)(=O)=O)cc4)ncnc32)c1 | 30.7 |
| NC(=O)c1sc(-n2cnc3ccccc32)cc1OCc1ccccc1Br | 12.7 |
| CS(=O)(=O)Nc1cccc(-c2ccc3c(NC(=O)C4CC4)n[nH]c3c2)c1 | 15.4 |
| COc1cccc(-n2ncc3c(N/N=C/c4ccc(C)cc4)ncnc32)c1 | 11.5 |
| NS(=O)(=O)c1cccc(Nc2cc(-c3ccc(F)cc3)n[nH]2)c1 | 17.9 |

| Structure (SMILES) | inhibition [%] |
| --- | --- |
| COC(=O)c1ccc2c(c1)C(=Cc1cc(Br)c(O)c(Br)c1)C(=O)N2 | 25.8 |
| CCS(=O)(=O)c1ccc(OC)c(Nc2nccc(N(C)c3ccc4c(C)n[nH]c4c3)n2)c1 | 83.5 |
| O=S(=O)(CCOCc1ccc(-c2ccc3ncnc(Nc4ccc(OCc5cccc(F)c5)c(Cl)c4)c3c2)o1)c1ccccc1 | 5.38 |
| Cc1cc(-c2ccccn2)cc(C)c1/C=C/c1cncc(-c2nn[nH]n2)c1 | 5.38 |
| CN(C)C(=O)O[C@@H]1CN[C@@H](C#Cc2cc3ncnc(Nc4ccc(OCc5cccc(F)c5)c(Cl)c4)c3s2)C1 | 4.94 |
| Oc1cccc(-c2nc(-c3ccccc3)[nH]c2-c2ccncc2)c1 | 72.8 |
| CN1CCN(C(=O)c2ccc(NC(=O)Nc3ccc(N(C)c4ccnc(Nc5ccc(CS(C)(=O)=O)cc5)n4)cc3)cc2)CC1 | 76.8 |
| COc1cc(/C=N/Nc2ncnc3c2cnn3C(C)C)ccc1O | 85.4 |
| FC(F)(F)c1ccc(-c2nn3ncccc3c2-c2ccnc(Nc3ccc4c(c3)OCCO4)n2)cc1 | 29.2 |
| Nc1nccc(-c2c(-c3ccc(F)cc3)ncn2CCCN2CCOCC2)n1 | 5.26 |
| Cc1ccc(C(=O)NC2CC2)cc1-c1ccc2[nH]ncc2c1 | -0.48 |
| COc1cc2ncn(-c3cc(OCc4ccccc4S(C)(=O)=O)c(C#N)s3)c2cc1OC | 63.7 |
| COc1ccc2ncnc(Nc3ccc(OCc4ccccc4)cc3)c2c1 | 5.23 |
| COC(=O)Nc1nc2cc(Oc3ccc(NC(=O)Nc4cccc(Br)c4)cc3)ccc2[nH]1 | 80.6 |
| Cc1ccc2c(-c3ccnc(Nc4cccc(C(F)(F)F)c4)n3)c(-c3ccccc3)nn2n1 | 51 |
| COc1cc2ncnc(Nc3ccc(C)c(O)c3)c2cc1OC | 89.4 |

What follows are compounds tested on Proto-oncogene tyrosine-protein kinase receptor Ret (Homo sapiens), P07949 [V804L]. Details: at 0.1 µM.
Chain of Proto-oncogene tyrosine-protein kinase receptor Ret (Homo sapiens), P07949 [V804L] (P07949 whole entry V804L): as the sequence (P07949 whole entry) above, with V804L counted along it

| Structure (SMILES) | inhibition [%] |
| --- | --- |
| [O-][S+]1CCN(Cc2ccc(-c3ccc4ncnc(Nc5ccc(OCc6ccccc6)c(Cl)c5)c4c3)o2)CC1 | 2.69 |
| C[C@@H](Oc1cc(-n2cnc3ccc(OC[C@@H](O)CO)cc32)sc1C(N)=O)c1ccccc1Cl | 2.02 |
| OCc1ccc(-c2nc(-c3ccccn3)c(-c3ccc4c(c3)OCO4)[nH]2)cc1 | 4.41 |
| NS(=O)(=O)c1ccc(Nc2cc(-c3cccc(O)c3)n[nH]2)cc1 | 9.69 |
| Nc1ccc(C#Cc2cncnc2Nc2ccc(OCc3cccc(F)c3)c(Cl)c2)cc1 | 9.98 |
| Cc1ccc(Nc2ccnc(Nc3cccc(C(N)=O)c3)n2)cc1O | 11.7 |
| CCCN1CCCC(c2ccc(Nc3nc(Nc4cc(F)ccc4C(N)=O)c4cc[nH]c4n3)c(OC)c2)C1 (stereo unspecified) | 10.1 |
| N#Cc1cccc(Nc2nccc(-c3cnn4ncccc34)n2)c1 | 6.87 |
| COc1cc(Nc2nccc(-c3cnn4ncccc34)n2)cc(OC)c1 | 6.17 |
| CS(=O)(=O)CCNCc1nc(-c2ccc3ncnc(Nc4ccc(OCc5cccc(C(F)(F)F)c5)cc4)c3c2)cs1 | 2.89 |
| Cc1ccc(O)cc1Nc1ccnc2ccc(S(C)(=O)=O)cc12 | 7.62 |
| Cc1nc(-c2ccccc2)n2nc(NCCCN3CCOCC3)ncc12 | 2.64 |
| COc1cccc(-n2ncc3c(N/N=C/c4ccc(S(C)(=O)=O)cc4)ncnc32)c1 | 4.8 |
| NC(=O)c1sc(-n2cnc3ccccc32)cc1OCc1ccccc1Br | 3.43 |
| CS(=O)(=O)Nc1cccc(-c2ccc3c(NC(=O)C4CC4)n[nH]c3c2)c1 | -3.08 |
| COc1cccc(-n2ncc3c(N/N=C/c4ccc(C)cc4)ncnc32)c1 | 3.72 |
| NS(=O)(=O)c1cccc(Nc2cc(-c3ccc(F)cc3)n[nH]2)c1 | 5.42 |

| Structure (SMILES) | inhibition [%] |
| --- | --- |
| COC(=O)c1ccc2c(c1)C(=Cc1cc(Br)c(O)c(Br)c1)C(=O)N2 | 7.28 |
| CCS(=O)(=O)c1ccc(OC)c(Nc2nccc(N(C)c3ccc4c(C)n[nH]c4c3)n2)c1 | 4.04 |
| O=S(=O)(CCOCc1ccc(-c2ccc3ncnc(Nc4ccc(OCc5cccc(F)c5)c(Cl)c4)c3c2)o1)c1ccccc1 | 6.3 |
| Cc1cc(-c2ccccn2)cc(C)c1/C=C/c1cncc(-c2nn[nH]n2)c1 | 3.85 |
| CN(C)C(=O)O[C@@H]1CN[C@@H](C#Cc2cc3ncnc(Nc4ccc(OCc5cccc(F)c5)c(Cl)c4)c3s2)C1 | 0.31 |
| Oc1cccc(-c2nc(-c3ccccc3)[nH]c2-c2ccncc2)c1 | 4.04 |
| CN1CCN(C(=O)c2ccc(NC(=O)Nc3ccc(N(C)c4ccnc(Nc5ccc(CS(C)(=O)=O)cc5)n4)cc3)cc2)CC1 | 27.2 |
| COc1cc(/C=N/Nc2ncnc3c2cnn3C(C)C)ccc1O | 14.1 |
| FC(F)(F)c1ccc(-c2nn3ncccc3c2-c2ccnc(Nc3ccc4c(c3)OCCO4)n2)cc1 | 9.12 |
| Nc1nccc(-c2c(-c3ccc(F)cc3)ncn2CCCN2CCOCC2)n1 | 1.67 |
| Cc1ccc(C(=O)NC2CC2)cc1-c1ccc2[nH]ncc2c1 | -1.65 |
| COc1cc2ncn(-c3cc(OCc4ccccc4S(C)(=O)=O)c(C#N)s3)c2cc1OC | 11.3 |
| COc1ccc2ncnc(Nc3ccc(OCc4ccccc4)cc3)c2c1 | 0.54 |
| COC(=O)Nc1nc2cc(Oc3ccc(NC(=O)Nc4cccc(Br)c4)cc3)ccc2[nH]1 | 37.5 |
| Cc1ccc2c(-c3ccnc(Nc4cccc(C(F)(F)F)c4)n3)c(-c3ccccc3)nn2n1 | 2.52 |
| COc1cc2ncnc(Nc3ccc(C)c(O)c3)c2cc1OC | 3.3 |
